The panel holds about 79,000 compounds, 15% with a hit somewhere; the sample as a whole holds those more often. Values without a mark were called inactive. Calls of active or inactive are those of the source. Rule as the data show it: active = growth inhibition above about 70%; inactive = the rest.
How the values were obtained:
[1] = NCI Yeast Anticancer Drug Screen. Data for the rad50 strain (AID 155);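 also: 0% = growth of vehicle-only cultures of the same strain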; conditions: S. cerevisiae rad50 strain growth inhibition; at 50.0 µM; active compounds read high
Summary of the method: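 A DNA repair-deficient yeast mutant serves as the test organism; compound-induced growth inhibition is calculated against vehicle-treated cells.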

[2] = NCI Yeast Anticancer Drug Screen. Data for the mec2-1 strain (AID 157); conditions: S. cerevisiae mec2-1 strain, at 50.0 µM, active compounds read high
Summary of the method: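 Strain: mec2-1 (DNA repair/cell cycle alteration). Compound exposure, then growth measured; inhibition expressed relative to vehicle.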

[3] = NCI Yeast Anticancer Drug Screen. Data for the sgs1 mgt1 strain (AID 161);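 also: 0% = growth of cultures given vehicle only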; conditions: S. cerevisiae sgs1 mgt1 strain, at 50.0 µM, active compounds read high
Summary of the method: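 Mutant yeast exposed to compound; growth scored against vehicle-only wells.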

[4] = NCI Yeast Anticancer Drug Screen. Data for the cln2 rad14 strain (AID 165);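 also: 0% = growth equal to vehicle treated cultures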; conditions: S. cerevisiae cln2 rad14 strain, at 50.0 µM, active compounds read high
Summary of the method: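 Compounds are applied to the cln2 rad14 yeast strain, and growth is then compared with that of vehicle-treated cultures to give inhibition.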

[5] = NCI Yeast Anticancer Drug Screen. Data for the bub3 strain (AID 167); conditions: S. cerevisiae bub3 mutant strain, at 50.0 µM, active compounds read high
Summary of the method: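 Inhibition values come from growth of compound-treated mutant yeast normalised to vehicle-treated controls.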

[6] = NCI Yeast Anticancer Drug Screen. Data for the mlh1 rad18 strain (AID 175); conditions: S. cerevisiae mlh1 rad18 strain growth inhibition; at 50.0 µM; active compounds read high
Summary of the method: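 Read-out is yeast growth inhibition, calculated against vehicle-only controls. The compound was applied to a strain engineered with DNA damage repair alterations.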

| Structure (SMILES) | growth inhibition [1] | growth inhibition [2] | growth inhibition [3] | growth inhibition [4] | growth inhibition [5] | growth inhibition [6] |
| --- | --- | --- | --- | --- | --- | --- |
| Cc1ccc(N=Nc2cc(C)c(N)cc2N)c(S(=O)(=O)O)c1 | -33.3% | -5.35% | -16.4% | -38.5% | 3.45% | -24.5% |
| COc1cc(C2c3cc4c(cc3OC(NNC(N)=O)C2C)OCO4)cc(OC)c1OC (configuration not stated) | -4.1% | 6.4% | 6.7% | -19.6% | 11.5% | 10.4% |
| O/N=C1/COC(C(F)(F)F)(C(F)(F)F)C1 | -14.3% | -25.4% | -16.9% | -38.2% | -5.7% | -45.5% |
| COc1ccc(C(O)CC(O)(C(F)(F)F)C(F)(F)F)cc1 (configuration not stated) | 52.7% | 27.6% | 35.3% | 20.3% | 46% | 80.8% (active) |
| CCOC(=O)C(C(=O)OCC)C(c1ccccc1)c1ccccc1OC (configuration not stated) | 6.9% | 12% | 4.15% | 17% | 12.3% | -9.55% |
| CCN(CC)c1ccc(C(=O)c2ccccc2C(=O)O)c(O)c1 | -38.2% | -8.75% | -27.4% | 5.35% | -15.8% | 5.2% |
| COc1ccc([N+](=O)[O-])c2c1CONC2c1c(CO)cnc(C)c1O (configuration not stated) | 35.1% | -12.2% | 27.2% | -22.4% | 5.3% | -2.7% |
| N#CC1(C2CC(=O)N(c3ccccc3)C2=O)CCCCC1=O (configuration not stated) | 10.4% | -21.7% | 26.5% | -3.1% | 2% | -6.7% |
| COc1ccc(-c2cc(=O)c3cccnc3[nH]2)cc1 | 30.1% | 12.9% | 32.4% | 0.7% | 12.2% | 21.1% |
| CCC1(C)CCC(C)c2ccccc21 (configuration not stated) | -1.75% | -5.4% | 3.45% | 3.45% | -0.8% | 0.3% |
| CCOc1cc2c(cc1C(CC)c1ccccc1)OCO2 (configuration not stated) | 6.75% | 12.6% | 9.75% | 3% | 17.6% | 14.7% |
| Nc1ccc(NC(=O)Nc2ccc(N)cc2)cc1 | 24.5% | 4.3% | 16.8% | 9.15% | 10.8% | 20.4% |
| Cc1cc(S(=O)(=O)Nc2nnc3c(Cl)cc(C(F)(F)F)cn23)c(S)cc1Cl | -30.2% | -35.2% | -33.4% | -14.3% | 13.9% | -20% |
| O=C(O)CN1CCCCC1 | -5.65% | 5.5% | -3.8% | -27.1% | -4.1% | -6.65% |
| O=C(CN1CCN(c2ccccc2)CC1)N1CCc2c([nH]c3ccccc23)C1c1cccnc1 (configuration not stated) | 2.45% | -19.8% | -19.6% | 28.6% | 4.35% | -21.6% |
| O=C1c2ccccc2C2NCCCN12 (configuration not stated) | -2.55% | -12.3% | -0.4% | -5.65% | -3.55% | 0.9% |
| CC(C)(C)/[N+]([O-])=C/C(c1ccccc1)C(/C=[N+](/[O-])C(C)(C)C)c1ccccc1 (configuration not stated) | -3.5% | -4.5% | -15.3% | 3.85% | -2.1% | -18.6% |
| C=C1CC2(CC(c3ccccc3Cl)OC(c3ccccc3Cl)C2)OC1=O (configuration not stated) | 27.2% | 47.2% | 23.2% | 33.2% | 20.7% | 18.8% |
| O=C1CCC(=O)C(C(=O)CCC(=O)Nc2cccc(Cl)c2)C1 (configuration not stated) | -20.6% | -6.5% | -11.7% | 19.8% | 11.9% | -4.9% |
| CN(C)C1=NC(NC2CCCCC2)(N(C)C)OC(N(C)C)=N1 (configuration not stated) | 1% | -0.9% | 3.2% | 20.2% | 1.9% | 10.8% |
| CCCCCOC(=S)S | -2.6% | 11.8% | 32.7% | -12.1% | 13.4% | 29.9% |

| Structure (SMILES) | growth inhibition [1] | growth inhibition [2] | growth inhibition [3] | growth inhibition [4] | growth inhibition [5] | growth inhibition [6] |
| --- | --- | --- | --- | --- | --- | --- |
| Cc1cc(C)c(NC(=O)NC2CCCCC2)c(C)c1 | 4.7% | 7.05% | 23.6% | -3.55% | 34% | 31.1% |
| COC(=O)/C=C/c1ccc2c(c1)CCC2 | -35.5% | -30.9% | -13.8% | 14.6% | 31.7% | -1.35% |
| COC(=O)/C(=N\N)C(C(=O)C(=O)Nc1nc(=S)[nH][nH]1)c1nc2ccc([N+](=O)[O-])cc2[nH]c1=O (configuration not stated) | 2.3% | -7.65% | 10.1% | 11.7% | 29% | 22.6% |
| CCSC(SCC)C(NC(C)=O)C(O)C(O)COC(=O)c1ccccc1 (configuration not stated) | 6.05% | 17.3% | 17.4% | 12% | 1.35% | 25.2% |
| CC1CCC2(CC1)OC(C)C(C)O2 (configuration not stated) | 20.1% | -2.4% | 4.9% | -34.6% | 28.8% | 10.7% |
| OC(c1ccccc1)(C1CCNCC1)C1CC1 (configuration not stated) | 9.8% | -10.4% | -4% | -20.4% | -16.6% | -6.45% |
| c1ccc(-c2oc3ccccc3c2-c2ccc(OCCN3CCCC3)cc2)cc1 | 99.5% (active) | 99.6% (active) | 99.7% (active) | 99.3% (active) | 99.3% (active) | 99.5% (active) |
| [O-]c1on[n+]2c1c(Nc1ccc(Cl)cc1)nc1ccccc12 | -31.1% | -28% | -22.3% | -21.2% | -36.5% | -39.5% |
| CC(=O)CC1=CC(C(C)(C)C)=CC(=O)C1=O | 43.1% | 26.1% | 30.1% | 49% | 8.6% | 49.5% |
| O=C(O)Cc1c(-c2ccccc2)nc(=S)[nH]c1-c1[nH]c(=S)nc(-c2ccccc2)c1CC(=O)O | -15.6% | 10.1% | -17% | -12.3% | 2.15% | 2.25% |
| Cc1cc(OC(=O)c2c(C)cc(OC(=O)c3c(C)cc(O)cc3O)cc2O)cc(O)c1C(=O)O | -7.15% | -44.7% | -19.4% | -3.55% | -27.4% | -2.15% |
| CC1CN=C(N(C(=O)Nc2ccc(Cl)cc2)c2cccc(Cl)c2)S1 (configuration not stated) | -30.9% | -13.7% | -50.1% | -8.75% | -14.8% | -52% |
| CCCCN=C=NCCC[N+](C)(C)C | 0.4% | 7.2% | 0.9% | 10% | 2.8% | 8.2% |
| COC(=O)CC12CCCC(C)(CC(=O)N1)C2 (configuration not stated) | 16.4% | 1.25% | 12.5% | 15.8% | -4% | -0.5% |
| CN(C)c1ccc(Cc2c[nH]c3ccccc3c2=O)cc1 | 8.4% | 12.8% | 18.8% | 12.2% | 25.1% | 9.65% |
| C=C1C(=O)OC2C[C@@]3(C)CCCC(=C)C3CC12 (some centres not stated) | 21.4% | 21.1% | 32.1% | 28.6% | 20.6% | 13% |
| CCOC(=O)C1CCCCC1NC1CCCCC1C(=O)OCC (configuration not stated) | 4.65% | -2.35% | -22.9% | -14.2% | -16.2% | 8.9% |
| CC(CCl)NS(=O)(=O)c1ccccc1 (configuration not stated) | 2.1% | 2.85% | -2.85% | 0.85% | -7.5% | -8.05% |
| OC1(C(O)(c2ccc(-c3ccccc3)cc2)c2ccc(-c3ccccc3)cc2)CCCCC1 | -11% | -7.85% | -34% | -14.6% | -26.4% | -0.5% |
| N#CC(C(=O)CCCC(=O)Nc1ccccc1[N+](=O)[O-])c1ccc(Cl)cc1Cl (configuration not stated) | -10.2% | -22.6% | -36.8% | -41.5% | 0.65% | -26.6% |
| CCN(CC)CCNCc1ccc(Cl)cc1 | -16.5% | -38.8% | 3.95% | 6.15% | -8.7% | -16.1% |

— PubChem BioAssay (NCI)
